Reference: PubChem BioAssay AID1159580 (chemical genetic matrix, 2015)
The whole screen tested about 5,500 compounds, of which about 2,000 (36%) were called active. Roughly 18% stayed inconclusive and do not appear here. Cut-off read from the data, not from the text of the source: active = normalized growth mostly below about 0.91 (no sharp cut-off); inconclusive = no clear call, values can overlap the other calls; inactive = mostly above about 0.92. This is one part of the list.

Assay: chemical genetic growth profiling, strain panel (AID 1159580);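 note: tested at 20 µM; growth read once vehicle control cultures reached saturation at 30 °C; 1 = growth at the plate median or of vehicle wells; lower values mean less growth of the strain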
Details: S. cerevisiae deletion strains, growth OD

Measured: normalized growth

CCCN1CC(CSC)CC2c3cccc4[nH]cc(c34)CC21 (stereo not drawn)
inactive: locus YAL040C, strain CLN3, hits give low values 1 | locus YCL061C, strain MRC1 (second series), hits give low values 0.998 | locus YDR150W, strain NUM1, hits give low values 0.997 | locus YDR363W, strain ESC2, hits give low values 0.989 | locus YER002W, strain NOP16, hits give low values 1.01 | locus YGR078C, strain PAC10, hits give low values 1.01 | locus YMR307W, strain GAS1, hits give low values 0.999 | locus YNL128W, strain TEP1, hits give low values 1.02 | locus YNL153C, strain GIM3, hits give low values 0.998 | locus YNL175C, strain NOP13, hits give low values 1.02 | locus YNL197C, strain WHI3, hits give low values 1.01 | locus YNL224C, strain SQS1, hits give low values 1.08 | locus YOR083W, strain WHI5 (second series), hits give low values 1.02
